The results in this text go back to the supplement of paper PMC7184167.

Structures are written as SMILES.

The experiment concerns replication-induced senescent mouse newborn dermal fibroblasts (NBF). Description: relative cell viability of senescent cells (fraction); higher = less killing of senescent cells. Particulars: 1 µM; 3 days. On the procedure: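 Replication-induced senescent newborn mouse skin fibroblasts (NBFs) in 24-well plates were treated with a Selleck FDA-approved drug library at 1 µM for 3 days.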
`CS(=O)(=O)CCNCc1ccc(-c2ccc3ncnc(Nc4ccc(OCc5cccc(F)c5)c(Cl)c4)c3c2)o1` displayed a relative cell viability of 0.746. `OC(CNCC(O)C1CCc2cc(F)ccc2O1)C1CCc2cc(F)ccc2O1` (centres undefined) [Nebivolol] came in with a relative cell viability of 0.256. As to `Nc1ccn([C@@H]2O[C@H](CO)[C@@H](O)C2(F)F)c(=O)n1` [Gemcitabine], the relative cell viability was found to be 0.11.

Molecule `COc1cc2c(Oc3ccc4[nH]c(C)cc4c3F)ncnc2cc1OCCCN1CCCC1` [Cediranib (AZD2171)] showed a relative cell viability of 0.269.
